Bioassay records (PubChem)
Giardia FBPA inh: Giardia lamblia aldolase inhibition; purified Giardia FBPA; Potency, µM (doses to about 59.6 µM), for the others: at the highest dose activity, negative = inhibition, most hits filed as inhibitors; hit rate 0.71% among 290,000; A8B2U2; also: potency is read from the fitted curve at half-maximal effect; % is scaled to controls: 0 for no effect and ±100 for the full control effect; nearly all actives have a fitted effect of over 55% in size
Target sequence (A8B2U2 whole entry, looked up): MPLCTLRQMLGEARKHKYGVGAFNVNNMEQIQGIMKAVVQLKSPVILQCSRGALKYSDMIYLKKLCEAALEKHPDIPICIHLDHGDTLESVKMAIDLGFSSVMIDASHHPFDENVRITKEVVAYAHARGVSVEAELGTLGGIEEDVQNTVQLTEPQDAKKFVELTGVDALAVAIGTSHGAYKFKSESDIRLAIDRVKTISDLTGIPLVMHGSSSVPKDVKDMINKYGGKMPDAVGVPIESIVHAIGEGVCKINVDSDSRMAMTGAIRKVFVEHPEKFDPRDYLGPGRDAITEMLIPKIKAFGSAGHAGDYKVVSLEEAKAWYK
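Giardia FBPA (40 nM reagent) was preincubated 10 min at RT with compound (up to 57.5 uM final), then substrate plus GAPDH/TPI/NAD/arsenate coupling system with diaphorase/resazurin was added; resorufin fluorescence (525/598 nm) was read after 20 min.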
RE007 growth inh: less growth of the S. pombe RE007 Vpr strain; S. pombe RE007 Vpr strain, BacTiter-Glo ATP luminescence, 24 h; Potency, µM (doses to about 92.2 µM), for inactives: at the highest dose activity change, negative = less growth, hits mostly inhibitors; hit rate 0.21% among 360,000; active = well fitted falling curve with a large enough effect; inconclusive = small, poorly fitted or top-dose-only effect; inactive = no such curve, though single readings can be large or run the other way; also: potency is read from the fitted curve at half-maximal effect; % is scaled to controls: 0 for no effect and ±100 for the full control effect; nearly all actives have a fitted effect of over 50% in size
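Fission yeast RE007 carrying one integrated HIV-1 vpr copy, seeded at OD 0.01 in PMG+AL medium with 23 nL pinned compound. Grown 24 h at 30 degrees; viability read by BacTiter-Glo luminescence after 5 min.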
CHX counter: counter-screen for Shiga toxin inhibitors: cycloheximide protein synthesis inhibition. cell reporter, cycloheximide protein synthesis inhibition counterscreen. max response, %. AID 2314. hit rate 12% among 300,000; in the data active = max response mostly above about 13%, no sharp cut-off; inactive = mostly below about 14%; also: read at 38.3 µM for the half of the compounds with a filed dose; 0% is about no effect
LmPK inh: blocks Leishmania mexicana pyruvate kinase activity. purified LmPK, Kinase-Glo ATP luminescence, 1 h. Potency, µM (doses to about 57.5 µM), without a hit: top-dose activity change, negative = inhibition, usual class: inhibitors. hit rate 0.37% among 290,000. AID 1721; also: potency is read from the fitted curve at half-maximal effect; % is scaled to controls: 0 for no effect and ±100 for the full control effect
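qHTS format; LmPK 0.1 nM; substrates PEP 0.5 mM and ADP 0.1 mM. One-hour room-temperature incubation, then coupled luciferase luminescence; 0.5 nM enzyme wells mark activation.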
Shiga toxin inh: Shiga toxin inhibition | Vero cells, Shiga toxin protein synthesis inhibition reporter | inhibition, % at 38.7 µM | hit rate 9.2% among 290,000; in the data active = inhibition mostly above about 28%, no sharp cut-off; inactive = mostly below about 43%; also: 0% is about no effect
TbPYK inhibitor: T. brucei pyruvate kinase inhibition | Potency, µM (series often up to 76.8 µM), for the others: at the highest dose activity, negative = inhibition, hits mostly inhibitors | TbPYK enzyme, Kinase-Glo Plus ATP luminescence, 45 min | hit rate 0.12% among 410,000 | AID 624173 | Q57TT1; also: potency is read from the fitted curve at half-maximal effect; % is scaled to controls: 0 for no effect and ±100 for the full control effect; nearly all actives have a fitted effect of over 50% in size
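Quantitative HTS: titrated library compounds versus trypanosomal pyruvate kinase in TEA buffer (pH 7.2) containing KCl, MgCl2, BSA and Tween-20. Reactions were initiated with ADP, 130 uM final. Kinase-Glo Plus luminescence was read after 45 min at RT.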
Active calls of the source: *; i = inactive; ? = inconclusive; . = not tested or not shown; [ ] = another dose, or the depositor's remark. The full list was thinned out, with hits kept by preference. Unless noted, calls follow the shape of the dose curve; as a rule, active = well fitted curve in the direction sought with a large enough effect; inconclusive = small, poorly fitted or top-dose-only effect, or another doubt; inactive = no such curve, though single readings can be large; an effect the other way counts as inactive or inconclusive.

SMILES	Giardia FBPA inh	RE007 growth inh	CHX counter	LmPK inh	Shiga toxin inh	TbPYK inhibitor
Cc1c(NC(=S)N2CCN(c3ccc(F)cc3)CC2)c(=O)n(-c2ccccc2)n1C	3%	-1%	-1	-3%	16	-4%
COc1cccc(/C=C2\Oc3cc(OC(=O)N4CCOCC4)ccc3C2=O)c1	4%	12%	2	0%	39	-3%
CC1CCc2c(sc3ncn(CCO)c(=O)c23)C1 (centres undefined)	6%	-25%	38*	-5%	64*	0%
COc1ccc2oc(=N)c(C(=O)Nc3cccc(C)c3C)cc2c1	4%	1%	30*	-4%	49*	-2%
CC1CCCN(C(=O)c2ccncc2)C1 (centres undefined)	3%	-6%	-2	0%	3	3%
COc1ccc(-c2cc(C(=O)NCCc3ccc(OC)c(OC)c3)c3ccccc3n2)cc1	.	.	.	.	.	-8%
Cc1ccc(S(=O)(=O)NC(=O)NCCCCNC(=O)NS(=O)(=O)c2ccc(C)cc2)cc1	-1%	-22%	-4	-1%	-10	4%
Nc1nonc1C(=O)N/N=C\c1cc2c(cc1Cl)OCO2	.	-10%	44*	-14%	42*	-9%
O=C(NCCc1c[nH]c2ccccc12)c1c(Cl)nc2sccn12	9%	16%	23*	1%	44	-3%
CC12CN3CC(C)(CN(C1)C3c1c[nH]c3ccccc13)C2=O (centres undefined)	0%	-3%	-1	4%	10	-5%
Clc1ccccc1Nc1nc(-c2cccnc2)cs1	-11%	-6%	41*	-26%	50*	-7%
COC(=O)COc1ccc(NC(=O)c2ccco2)cc1	-1%	-17%	16*	-14%	22	0%
CCCCCn1c(CCCNC(=O)c2ccccc2)nc2ccccc21	.	.	.	.	.	5%
C/C(=N\NC(=O)CSc1nc2ccccc2s1)c1ccco1	-2%	1%	17*	1%	48*	-10%
O=C(NC1=NCCS1)c1ccc(Cl)c(S(=O)(=O)N2CCc3ccccc32)c1	-7%	0%	-2	7%	11	0%
Cc1ccc(/C=N/NC(=O)c2cccc(S(=O)(=O)N3CCOCC3)c2)o1	1%	5%	-2	5%	3	-5%
COC(=O)c1[nH]c2ccc(C)cc2c1NC(=O)Nc1ccc(OC)cc1	0%	-1%	19*	-2%	40	-18%
O=c1c2ncn([C@@H]3O[C@@H]4COP(=O)(O)O[C@H]4[C@H]3O)c2nc2[nH]c(-c3ccccc3)cn12	-1%	.	-4	.	-7	.
Cn1c(-c2ccc(F)cc2)cnc1NCc1cccc([N+](=O)[O-])c1	?	-8%	-3	-7%	-4	15%
Cc1ccccc1C(=O)Nc1nc(-c2nnn(-c3ccc(C(C)C)cc3)c2C)ns1	.	.	.	.	.	-4%
CC(/C=N/Nc1nc(C)cc(=O)[nH]1)=C\c1ccccc1	-15%	2%	42*	-2%	60*	-1%
Cc1cc(NC(=O)COC(=O)c2cccc(S(=O)(=O)N3CCOCC3)c2)no1	3%	9%	-3	-2%	1	-1%
Cc1ccccc1-c1noc(-c2ccc(N3CCC(C)CC3)c([N+](=O)[O-])c2)n1	.	.	.	.	.	-4%
COc1ccc(CCN2CCCC(CN(C)C(=O)c3ccoc3)C2)cc1 (centres undefined)	.	-13%	52*	3%	142*	-3%
Cc1cc(-n2cnc(-c3cn[nH]c3C)n2)no1	6%	-3%	12	-1%	72*	-15%
SMILES	Giardia FBPA inh	RE007 growth inh	CHX counter	LmPK inh	Shiga toxin inh	TbPYK inhibitor
Cc1ccc(S(=O)(=O)NCc2ccccc2)cc1C(=O)N1CCCCCCC1	.	8%	.	.	.	6%
COC1=C(OC)C(=O)c2ccccc2C1=O	-18%	.	.	.	.	.
Cc1ccccc1NC(=O)c1cnn(-c2ccccc2)c1C	-6%	-1%	42*	3%	75*	-7%
Cc1nc2ccccc2n1CCc1nc2c3ccccc3nc(SCc3ccc(C#N)cc3)n2n1	.	.	.	.	.	5%
NS(=O)(=O)c1ccc(CNC(=O)c2cc(-c3cccnc3)nc3ccc(Br)cc23)cc1	2%	11%	-2	-5%	-7	3%
CCCc1c(C(=O)Nc2cc(C(C)(C)C)on2)cnn1-c1ccccc1	6%	-18%	-2	4%	-6	-1%
COc1ccccc1CNS(=O)(=O)CCNCc1ccco1	.	-8%	.	.	.	5%
COc1ccc(/C(C)=N/Nc2ccc(C(=O)O)cc2)c(OC)c1	-1%	-7%	61*	1%	53*	11%
CC(NC(=O)c1cccc(NC(=O)c2nsc3ccccc23)c1)c1ccccc1 (centres undefined)	.	.	.	.	.	0%
Cc1cc(C)c(-c2cc(C(=O)Nc3cc(C)ccc3C)[nH]n2)c(O)c1	3%	-7%	-6	-1%	-3	3%
COc1ccc(OC)c(CN(CCN2CCOCC2)C(=O)Nc2cccc(Cl)c2)c1	-1%	-4%	-5	2%	-8	-6%
O=C(NCCc1ccccn1)/C(=C/c1ccco1)NC(=O)c1ccccc1	?	1%	33*	-5%	49*	3%
O=C(Nc1cccc2ccccc12)N1CC=C(c2ccccc2)CC1	1%	-3%	-4	-2%	35	0%
O=C(NCc1csc(-c2ccccc2)n1)c1cc(F)cc2c1OCOC2	2%	-3%	45*	5%	83*	-4%
O=C(Nc1cccnc1)c1ccc(Cl)c(S(=O)(=O)N2CCCCC2)c1	1%	9%	10	8%	2	-1%
COc1ccc([C@@H]2CC(=O)c3c(O)cc(O[C@@H]4O[C@H](CO)[C@@H](O)[C@H](O)[C@H]4O[C@@H]4O[C@@H](C)[C@H](O)[C@@H](O)[C@H]4O)cc3O2)cc1	-1%	.	-3	.	-6	.
CN1C/C(=C/c2cccnc2)C(=O)/C(=C/c2cccnc2)C1	0%	7%	25*	0%	1	-1%
COc1cccc(NC(=O)CSc2nc3ccc(NC(=O)c4cccs4)cc3s2)c1	.	.	.	.	.	3%
O=C(C1CC1)N1CCc2cc(Br)cc(S(=O)(=O)NCc3ccco3)c21	-10%	22%	28*	6%	53*	-4%
O=C(O)c1ccc(-c2ccc(-c3ccccc3)cc2)o1	12%[89.2 µM]	.	2	.	i	.
Cn1cccc1-c1nc2ccccc2[nH]1	-9%	-3%	31*	-13%	88*	-3%
O=C(c1ccncc1)N1CCC2(CCCN(c3ccc(-c4ccccc4)cc3)C2)CC1	-9%	.	.	.	.	1%
CCOC(=O)c1c(C)[nH]c(CCC(=O)Nc2cc(C)cc(C)c2)c1C	.	.	.	.	.	1%
CCN1C(=O)/C(=C2\Sc3ccccc3N2CC)OC1=S	1%	4%	1	3%	11	0%
Cc1cc(/C=C(\C#N)C(=O)OCC#N)c(C)n1CC(C)C	5%	1%	28*	0%	59*	10%
CC(C)c1ccc(NC(=S)N2CCN(C)CC2)cc1	.	4%	37*	-2%	37*	13%
CCc1ccc(CCC(=O)Nc2ccc(C(=O)O)cc2)o1	.	17%	-5	-5%	-7	4%
CCOc1ccccc1NC(=O)c1nc(SC(C)C)ncc1Cl	.	.	.	.	.	2%
S=C(NCCc1ccccc1)N/N=C/C1CCCCC1	-2%	.	15*	-4%	19	.
